The list is not random: actives were taken first. Their share in the collection is about 4.6%.
D1 agonist: agonists of human D1 dopamine receptor; P21728; HEK293 T-REx D1 cells, calcium flux, agonist mode; activation, % at 2 µM; 360,000 compounds, 1% hits; AID 504660; in the data active = activation above about 30%; note: 0% is about no effect
Target sequence (P21728 whole entry, looked up): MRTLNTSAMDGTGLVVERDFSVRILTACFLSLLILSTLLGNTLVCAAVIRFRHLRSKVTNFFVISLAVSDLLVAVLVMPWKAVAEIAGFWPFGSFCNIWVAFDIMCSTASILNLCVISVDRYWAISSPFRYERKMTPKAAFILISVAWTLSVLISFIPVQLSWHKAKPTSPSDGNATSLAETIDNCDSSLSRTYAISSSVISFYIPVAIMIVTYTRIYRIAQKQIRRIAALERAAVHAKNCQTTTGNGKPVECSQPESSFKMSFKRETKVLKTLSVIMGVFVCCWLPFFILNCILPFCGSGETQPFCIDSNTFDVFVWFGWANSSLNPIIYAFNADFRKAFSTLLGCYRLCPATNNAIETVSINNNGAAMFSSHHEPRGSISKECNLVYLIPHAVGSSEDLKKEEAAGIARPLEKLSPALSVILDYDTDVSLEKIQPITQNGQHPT
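Tetracycline-induced HEK293 TREx D1 cells, force-coupled to calcium signalling, were dye-loaded with a no-wash calcium kit. Compound was pin-added after a 10 s baseline. Fluorescence was read kinetically at 1 cycle/s for 180 s, with calcium rises flagged as agonism.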
D1 potentiator: human D1 dopamine receptor positive modulation; P21728; HEK293 TREx D1 cells, calcium flux, dopamine EC20 potentiation; potentiation, % at 10 µM; 360,000 compounds, 0.036% hits; AID 504651; in the data active = potentiation above about 30%; note: 0% is about no effect
TRHR agonist-1: activates the human TRH receptor; P34981; TRHR cells, calcium flux fluo-8, FDSS agonist mode; activation, % at 2 µM; 360,000 compounds, 0.18% hits; in the data active = activation above about 30%; note: 0% is about no effect
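Read-out: compound-evoked intracellular calcium rise in TRHR cells, fluo-8 dye, kinetic FDSS fluorescence at 1 s/cycle following a 10-cycle baseline. Cells cultured overnight before dye loading (30 min–1.5 h, RT).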
TRHR enhancer-1: allosteric enhancers of human TRH receptor | 360,000 compounds, 0.66% hits | enhancement, % at 2 µM | P34981 | TRHR cells, fluo-8 calcium fluorescence, EC20 TRH enhancement; in the data active = enhancement above about 30%; note: 0% is about no effect
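TRHR-expressing cells loaded with fluo-8 calcium dye were read kinetically (ex 480/em 530) during compound addition, then stimulated with an EC20 of TRH (10 nM final). Enhancement of the Gq-mediated intracellular calcium response was scored.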
D1 antag: blocks dopamine activation of the human D1 receptor. AID 504652. 360,000 compounds, 3.2% hits. HEK293 TREx D1 cells, calcium flux, dopamine EC80; active compounds read low. activity change, negative = inhibition, % at 10 µM. P21728; in the data active = activity change below about -30%; note: % is set by controls: 0 for no effect and ±100 for the full control effect
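Tetracycline-induced HEK293 Trex D1 cells, force-coupled to calcium, dye-loaded; compounds added and read 180 s, then EC80 dopamine added and calcium flux tracked kinetically another 180 s.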
TRHR enhancer-2: confirmation of human TRH receptor allosteric enhancers; shares compounds with TRHR enhancer-1; TRH receptor cell assay, enhancer confirmation qHTS; activity change, negative = inhibition, % at 46.1 µM; 970 tested, under 10 active; AID 493076;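 note: compound effect scored on response to added TRH at EC20 of 10 nM; 0% is about no effect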
TRHR agonist-2: confirmation of human TRH receptor agonists | Potency, µM (titrated, usually from 46.1 µM), inactives show top-dose activation, actives largely listed as activators | AID 493078 | shares compounds with TRHR enhancer-1 | 970 compounds, 8% hits | TRHR-expressing cells, agonist activation read-out; note: potency is the fitted concentration of half-maximal effect; 0% is about no effect; nearly all actives have a fitted effect of over 75% in size
An asterisk follows results filed as active; ? = inconclusive; . = no result given. Unless noted, calls come from the whole dose curve; as a rule, active = well fitted curve in the direction sought with a large enough effect; inconclusive = small, poorly fitted or top-dose-only effect, or another doubt; inactive = no such curve, though single readings can be large; an effect the other way counts as inactive or inconclusive.

SMILES	D1 agonist	D1 potentiator	TRHR agonist-1	TRHR enhancer-1	D1 antag	TRHR enhancer-2	TRHR agonist-2
CCOC(=O)C1(CCc2ccccc2)CCN(Cc2ccc(OC)cc2)CC1	-1	-5	0	0	20	.	.
COc1cc(/C=C2\SC(=S)N(NC(=O)c3ccc(O)c(OC)c3)C2=O)ccc1O	73*	5	45*	3	26	5	?
CC(=O)c1c(C)[nH]c(C(=O)Nc2cccc(S(=O)(=O)N3CCOCC3)c2)c1C	2	-5	1	7	4	.	.
COc1cc(C#N)c(NC(=O)CN2CCC(C(N)=O)CC2)cc1OC	6	5	0	61*	-1	-5	6%
CN1/C(=C\C(=O)COC(=O)c2ccccc2O)C(C)(C)c2ccccc21	7	-5	0	0	-5	.	.
COc1ccc(NC(=O)c2ccc3c(=O)n4c(nc3c2)CCCCC4)cc1	0	-2	0	76*	-4	-4	-1%
Cc1ccc(C)c(NC2=C(Cl)C(=O)OC2OC(=O)c2ccco2)c1 (stereo unspecified)	19	-5	1	0	-14	.	.
COc1ccccc1C(=O)N1CCN(Cc2cn[nH]c2-c2ccc(F)cc2F)CC1	2	2	-1	57*	-4	-5	0%
COc1ccc(NC(=O)c2cc(-c3ccccc3)on2)cc1OC	5	3	0	1	2	.	.
CNc1c(NC(=O)c2ccc3c(c2)OCO3)c(=O)oc2ccccc12	2	-7	1	-5	-6	.	.
CCOC(=O)N1CCN(C(=O)c2ccc(N3CCCC3=O)cc2)CC1	1	4	1	0	-7	.	.
O=C(O)CCCC(=O)N1N=C(c2ccccc2)CC1c1ccc2nccnc2c1 (stereo unspecified)	3	-1	0	46*	6	1	0%
CCn1cc(C(=O)NCc2ccccc2)c(=O)c2cc(S(=O)(=O)N3CCCCCC3)ccc21	2	4	-1	-2	1	.	.
O=S(=O)(c1cccs1)N1CN(Cc2ccccc2)c2nc3ccccc3nc21	2	-1	0	56*	0	-1	4%
COc1ccc(C)cc1NC(=O)N1CCC(CN2CCOCC2)CC1	-1	4	1	1	8	.	.
COc1ccc(S(=O)(=O)Nc2cc(-c3cn4ccc(C)cc4n3)ccc2C)cc1OC	3	4	-3	2	2	.	.
Cc1nn(CC(=O)Nc2ccc3c(c2)nc2n3CCN(C3CCCCC3)C2)c(=O)c2ccccc12	1	-3	0	46*	1	6	6%
Cc1ccc(CNC(=O)c2sc3nc(-c4ccccc4)cn3c2C)cc1	1	-5	1	-2	-6	.	.
O=C(Nc1ccccc1)c1cc(S(=O)(=O)Nc2cccnc2)ccc1Cl	6	8	0	5	1	.	.
Cc1nc(CS(=O)(=O)c2ccc(Cl)cc2)sc1C(=O)O	1	3	0	5	4	.	.
CN1CCN(c2ccc(S(=O)(=O)N3CCCCC3)cc2N)CC1	4	3	2	60*	5	1	-1%
O=C(Cc1ccccc1)N1CCNCC1	6	0	0	55*	-7	-6	1%
Cc1ccc(O)c(NC(=O)c2ccccc2-c2ccccc2C(=O)O)c1	5	5	0	43*	0	-2	7%
CC(=O)Oc1ccc(-c2cccc(C(=O)NCCO)c2)cc1	1	-4	0	43*	11	-2	-1%
O=C(Cc1ccccc1)NCC(=O)N1CCCCC1	3	0	1	43*	12	-3	1%
SMILES	D1 agonist	D1 potentiator	TRHR agonist-1	TRHR enhancer-1	D1 antag	TRHR enhancer-2	TRHR agonist-2
O=C(NCCc1ccc([N+](=O)[O-])cc1)c1ccccc1	3	1	-2	3	8	.	.
O=C(C1=NN(c2ccccc2)C2C(=O)N(c3ccccc3)C(=O)C12)c1ccccc1 (stereo unspecified)	324*	25	33*	-5	-32*	?	18µM*
Oc1c(Cl)cc(Cl)cc1/C=C/c1ccc2cccc(O)c2n1	114*	-1	42*	-10	-14	?	?
CCOc1cc(/C=C2/SC(=S)N(CC3CCCO3)C2=O)ccc1O (stereo unspecified)	68*	7	43*	5	2	?	16µM*
COc1ccc(C2C(=O)N(C3CCC(C)CC3)CC(=O)N2CCc2ccccc2)cc1OC (stereo unspecified)	-4	0	0	2	-29	.	.
N#Cc1c(C(F)(F)F)cc(-c2ccc(Cl)c(Cl)c2)nc1SCCN1CCOCC1	4	-8	1	-8	-5	.	.
COc1cc(/C=C2/C(=O)NN(c3cccc(C)c3)C2=O)ccc1OC(=O)c1ccco1	1	-5	-1	52*	12	-14	3%
O=C(Cn1cc(SCc2ccccc2F)c2ccccc21)N1CCCCCC1	7	-2	1	-10	5	.	.
COc1ccccc1N1CCN(Cc2nc3ccccc3[nH]2)CC1	1	7	0	50*	-10	5	-1%
CCC(C)NC(=O)C1=CC(c2ccc3c(c2)OCO3)=NS(=O)(=O)N1C (stereo unspecified)	1	-2	0	1	-8	.	.
CC(C)CCNC(=O)NC(=O)CSc1nnc(-c2ccccc2Br)o1	2	-3	0	42*	10	-3	2%
N#Cc1c(-c2ccccc2)cc(-c2ccc3c(c2)OCO3)[nH]c1=O	0	-2	-1	53*	11	-6	3%
COc1cccc(N2CC(NC(=O)c3ccc(S(=O)(=O)N4CCOCC4)cc3)CC2=O)c1 (stereo unspecified)	0	1	0	-2	.	.	.
COC(=O)c1nnn(-c2nc(N(C)C)nc(N(C)C)n2)c1C	19	-4	-1	57*	-12	-4	-1%
COc1ccc(C(=O)NCC(c2ccc3c(c2)OCO3)N2CCOCC2)cc1OC (stereo unspecified)	1	0	1	3	15	.	.
Cc1ccc(C)c(NC(=O)C[n+]2ccccc2)c1	1	30	0	65*	11	4	-1%
O=C(N/N=C/c1ccc([N+](=O)[O-])o1)c1cc2ccccc2o1	1	-4	0	5	6	.	.
CCOC(=O)c1ccc(NC(=O)CN(C)S(=O)(=O)c2ccc(OC)cc2)cc1	2	0	-1	2	-16	.	.
CN(C)CCCN(C(=O)c1ccc2c(c1)OCCO2)c1nc2cc3c(cc2s1)OCO3	6	-5	1	6	1	.	.
